Experimental data: PubChem BioAssay (Tox21)
Records with an inconclusive call do not appear. Calls of active or inactive are those of the source. Calls follow the shape of the full dose curve.

Assays:
[1] = biological target: Acetylcholinesterase (Homo sapiens) (UniProt P22303); assay: Acetylcholinesterase (AChE) small molecule antagonists: colormetric cell-based qHTS assay (AID 1347395); also: nearly all actives have a fitted effect of over 30% in size
Method in brief: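 SH-SY5Y cells; cpd 30 min 37 C; + DTNB/acetylthiocholine, 90 min 37 C; colorimetric thiocholine read; qHTS.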

[2] = biological target: Acetylcholinesterase (Homo sapiens) (UniProt P22303); assay: Acetylcholinesterase (AChE) small molecule antagonists: enzyme-based qHTS assay (AID 1347397); details: Potency: AChE enzyme activity inhibition; outcome: AChE enzyme activity inhibition; also: nearly all actives have a fitted effect of over 55% in size
Method in brief: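 Recombinant human AChE (50 mU/mL) preincubated with compound 30 min at room temperature; acetylthiocholine plus DTNB then added, and thiocholine formation read colorimetrically after 10 min at room temperature. DMSO served as vehicle control.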

[3] = biological target: Acetylcholinesterase (Homo sapiens) (UniProt P22303); assay: Acetylcholinesterase (AChE) small molecule antagonists: fluorescence cell-based qHTS assay (AID 1347398); details: Potency: AChE activity; outcome: AChE activity; also: nearly all actives have a fitted effect of over 50% in size
Method in brief: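 SH-SY5Y cells (2000/well), attached overnight, incubated with compound 30 min at 37 C. Acetylthiocholine plus Thiolite Green then added for 40 min at room temperature. Thiocholine fluorescence (Ex/Em 490/520 nm) reports cellular AChE activity.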

[4] = biological target: Acetylcholinesterase (Homo sapiens) (UniProt P22303); assay: Acetylcholinesterase (AChE) small molecule antagonists: enzyme-based qHTS assay with human liver microsomes (AID 1347399); details: Potency: qHTS inhibition; outcome: qHTS inhibition; also: nearly all actives have a fitted effect of over 60% in size
Method in brief: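 Recombinant human AChE (50 mU/mL in the enzyme mix) and human liver microsomes (0.25 mg/mL final) were preincubated with compound and NADPH (0.25 mg/mL final) for 30 min at 37 C. Acetylthiocholine/DTNB was then added; thiocholine was read colorimetrically after 10 min at room temperature.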

Measured: Potency
Potency is read from the fitted curve at half-maximal effect.

Sequence of Acetylcholinesterase (Homo sapiens) (P22303 whole entry, looked up): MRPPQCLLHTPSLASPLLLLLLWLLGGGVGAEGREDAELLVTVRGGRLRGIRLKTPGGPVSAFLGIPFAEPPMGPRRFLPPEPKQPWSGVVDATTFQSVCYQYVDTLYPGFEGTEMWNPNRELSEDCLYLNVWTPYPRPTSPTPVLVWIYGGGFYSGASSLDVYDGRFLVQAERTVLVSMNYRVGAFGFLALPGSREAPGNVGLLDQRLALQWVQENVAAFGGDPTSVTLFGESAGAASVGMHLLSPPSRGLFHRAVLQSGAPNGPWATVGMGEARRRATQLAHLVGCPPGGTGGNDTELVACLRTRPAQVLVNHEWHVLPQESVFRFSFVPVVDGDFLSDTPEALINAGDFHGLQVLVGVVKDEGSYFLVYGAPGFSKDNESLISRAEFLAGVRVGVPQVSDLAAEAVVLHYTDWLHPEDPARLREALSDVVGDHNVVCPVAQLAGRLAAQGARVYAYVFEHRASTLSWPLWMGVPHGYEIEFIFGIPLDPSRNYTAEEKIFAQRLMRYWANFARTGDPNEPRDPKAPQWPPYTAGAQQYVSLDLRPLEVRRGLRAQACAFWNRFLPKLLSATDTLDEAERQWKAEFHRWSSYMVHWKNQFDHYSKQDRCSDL

Cc1c(F)cc2c(=O)c(C(=O)O)cn3c2c1CCC3C (stereo not given)
inactive: [1] | [2] | [3] | [4]

CCCCOC(=O)CCS
inactive: [1] | [2] | [3] | [4]

CC(C)=CC(=O)O
inactive: [1] | [2] | [3] | [4]

COc1cc(/C=C/c2ccccc2)oc(=O)c1
inactive: [1] | [2] | [3] | [4]

CC(CC=O)CCCC(C)(C)O (stereo not given)
inactive: [1] | [2] | [3] | [4]

CSc1cnccn1
inactive: [1] | [2] | [3] | [4]

CC(C)(C)C1CCC(O)CC1 (stereo not given)
inactive: [1] | [2] | [3] | [4]

O=[N+]([O-])c1ccc(Oc2ccc([N+](=O)[O-])cc2)cc1
inactive: [1] | [2] | [3] | [4]

CC(=O)N1CCN(c2ccc(OC[C@H]3CO[C@](Cn4ccnc4)(c4ccc(Cl)cc4Cl)O3)cc2)CC1
inactive: [2] | [4]
active: [1] 35.6 µM | [3] 31.7 µM

Cc1nc(C2CCCCC2)c(-c2ccc(S(N)(=O)=O)c(F)c2)o1
inactive: [1] | [2] | [3] | [4]

O=c1[nH]c2ccc(S(=O)CCN3CCC(Cc4ccc(F)cc4)CC3)cc2o1 (stereo not given)
active: [1] 6.33 µM | [2] 5.64 µM | [3] 1.12 µM | [4] 35.6 µM

CC(C)=CCC/C(C)=C/CC/C(C)=C/CO
inactive: [1] | [2] | [3] | [4]

c1ccc(Nc2ccccc2)cc1
inactive: [1] | [2] | [3] | [4]

CCCCCCC(CO)CCCC (stereo not given)
inactive: [1] | [2] | [3] | [4]

O=C(Cl)c1c(Cl)c(Cl)c(C(=O)Cl)c(Cl)c1Cl
inactive: [1] | [2] | [3] | [4]

O=C(NCCCN1CCOCC1)c1ccc(Cl)cc1
inactive: [1] | [2] | [3] | [4]

CNC1CCCN(c2c(F)cc3c(=O)c(C(=O)O)cn(C4CC4)c3c2OC)C1 (stereo not given)
inactive: [1] | [2] | [3] | [4]

C[C@@H](C1=C(CCN(C)C)Cc2ccccc21)c1ccccn1
inactive: [1] | [2] | [3] | [4]

CC(=O)OC/C=C(\C)CCC=C(C)C
inactive: [1] | [2] | [3] | [4]

Cc1ccc(C(C)C)cc1O
inactive: [1] | [2] | [3] | [4]

O=Nc1ccc(O)cc1
inactive: [1] | [2] | [3] | [4]

COc1cc(C(=O)OC(COCCC(C)C)CN2CCOCC2)cc(OC)c1OC (stereo not given)
inactive: [1] | [2] | [3] | [4]

CCc1ccc(Br)cc1
inactive: [1] | [2] | [3] | [4]

Cc1ccc(C)c(O)c1C
inactive: [1] | [2] | [3] | [4]

CCCCOC(=O)CC#N
inactive: [1] | [2] | [3] | [4]

CCCCOCCOCCSC#N
inactive: [1] | [2] | [3] | [4]

CC(=O)Nc1c(I)c(NC(C)=O)c(I)c(C(=O)O)c1I
inactive: [1] | [2] | [3] | [4]

CC(C)CCCCCCCOC(=O)CCCCC(=O)OCCCCCCCC(C)C
inactive: [1] | [2] | [3] | [4]

COC(C)(C)CCCC(C)CC=O (stereo not given)
inactive: [1] | [2] | [3] | [4]

O=C1c2ccccc2C(=O)N1CCl
inactive: [1] | [2] | [3] | [4]
